Measured values reported in PubChem BioAssay AID1159580 (chemical genetic matrix, 2015).
About 2,000 (36%) of roughly 5,500 compounds were called active. Another 18% or so got no clear call; they are omitted. No stated cut-off is given here; in the data, active means normalized growth mostly below about 0.91 (no sharp cut-off); inconclusive means no clear call, values can overlap the other calls; inactive means mostly above about 0.92. Some of the results follow.

Test: chemical genetic growth profiling, strain panel (AID 1159580);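 further: tested at 20 µM; growth read once vehicle control cultures reached saturation at 30 °C; 1 = growth at the plate median or of vehicle wells; lower values mean less growth of the strain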
Settings: growth OD

Measured: normalized growth

CC(=O)Nc1nnc(S(N)(=O)=O)s1
active: S. cerevisiae deletion strains, locus YKL190W, strain CNB1, active compounds read low 0.569 | S. cerevisiae deletion strains, locus YKR001C, strain vps1, active compounds read low 0.884 | S. cerevisiae deletion strains, locus YLR039C, strain RIC1, active compounds read low 0.423 | S. cerevisiae deletion strains, locus YLR058C, strain SHM2, active compounds read low 0.837 | S. cerevisiae deletion strains, locus YLR262C, strain YPT6, active compounds read low 0.321 | S. cerevisiae deletion strains, locus YLR330W, strain CHS5, active compounds read low 0.557 | S. cerevisiae deletion strains, locus YLR342W, strain FKS1 (second series), active compounds read low 0.496 | S. cerevisiae deletion strains, locus YLR418C, strain cdc73, active compounds read low 0.637 | S. cerevisiae deletion strains, locus YML016C, strain PPZ1, active compounds read low 0.412 | S. cerevisiae deletion strains, locus YMR263W, strain SAP30, active compounds read low 0.809 | S. cerevisiae deletion strains, locus YMR307W, strain GAS1, active compounds read low 0.439 | S. cerevisiae deletion strains, locus YNL067W, strain RPL9B, active compounds read low 0.755 | S. cerevisiae deletion strains, locus YNL233W, strain BNI4, active compounds read low 0.792 | S. cerevisiae deletion strains, locus YNL307C, strain MCK1, active compounds read low 0.846 | S. cerevisiae deletion strains, locus YNL322C, strain KRE1, active compounds read low 0.592 | S. cerevisiae deletion strains, locus YOL006C, strain TOP1, active compounds read low 0.141 | S. cerevisiae deletion strains, locus YOR061W, strain CKA2, active compounds read low 0.702 | S. cerevisiae deletion strains, locus YOR069W, strain VPS5, active compounds read low 0.826 | S. cerevisiae deletion strains, locus YPL241C, strain CIN2, active compounds read low 0.645 | S. cerevisiae deletion strains, strain wtn01, active compounds read low 0.874 | S. cerevisiae strains, strain wild type, active compounds read low 0.533
inactive: S. cerevisiae deletion strains, locus YKL009W, strain mrt4, active compounds read low 1.03 | S. cerevisiae deletion strains, locus YKL068W, active compounds read low 1 | S. cerevisiae deletion strains, locus YKL085W, strain MDH1 (second series), active compounds read low 1.01 | S. cerevisiae deletion strains, locus YKL085W, strain MDH1, active compounds read low 1.01 | S. cerevisiae deletion strains, locus YKL160W, strain elf1, active compounds read low 1 | S. cerevisiae deletion strains, locus YKR026C, strain gcn3, active compounds read low 1 | S. cerevisiae deletion strains, locus YKR091W, strain srl3, active compounds read low 1.01 | S. cerevisiae deletion strains, locus YLL001W, strain dnm1, active compounds read low 1.01 | S. cerevisiae deletion strains, locus YLL026W, active compounds read low 1.01 | S. cerevisiae deletion strains, locus YLL041C, strain sdh2, active compounds read low 1.01 | S. cerevisiae deletion strains, locus YLR027C, strain aat2, active compounds read low 1.01 | S. cerevisiae deletion strains, locus YLR102C, strain apc9, active compounds read low 0.99 | S. cerevisiae deletion strains, locus YLR113W, strain HOG1, active compounds read low 0.982 | S. cerevisiae deletion strains, locus YLR221C, strain rsa3, active compounds read low 0.986 | S. cerevisiae deletion strains, locus YLR258W, strain gsy2, active compounds read low 1.01 | S. cerevisiae deletion strains, locus YLR262C, strain YPT6 (second series), active compounds read low 1.04 | S. cerevisiae deletion strains, locus YLR268W, strain sec22, active compounds read low 0.895 | S. cerevisiae deletion strains, locus YLR320W, strain mms22, active compounds read low 0.99 | S. cerevisiae deletion strains, locus YLR342W, strain FKS1, active compounds read low 1.02 | S. cerevisiae deletion strains, locus YLR357W, strain rsc2, active compounds read low 1 | S. cerevisiae deletion strains, locus YLR370C, strain arc18, active compounds read low 0.996 | S. cerevisiae deletion strains, locus YLR371W, strain rom2, active compounds read low 0.945 | S. cerevisiae deletion strains, locus YLR384C, strain iki3, active compounds read low 1 | S. cerevisiae deletion strains, locus YML032C, strain rad52, active compounds read low 1.01 | S. cerevisiae deletion strains, locus YML120C, strain ndi1, active compounds read low 1.02 | S. cerevisiae deletion strains, locus YML124C, strain tub3, active compounds read low 1.01 | S. cerevisiae deletion strains, locus YMR058W, strain fet3, active compounds read low 1.02 | S. cerevisiae deletion strains, locus YMR078C, strain ctf18, active compounds read low 0.994 | S. cerevisiae deletion strains, locus YMR125W, strain sto1, active compounds read low 0.989 | S. cerevisiae deletion strains, locus YMR129W, active compounds read low 1.02 | S. cerevisiae deletion strains, locus YMR205C, strain PFK2, active compounds read low 1.01 | S. cerevisiae deletion strains, locus YMR223W, strain ubp8, active compounds read low 0.904 | S. cerevisiae deletion strains, locus YMR231W, strain pep5, active compounds read low 0.993 | S. cerevisiae deletion strains, locus YNL071W, strain lat1, active compounds read low 1.01 | S. cerevisiae deletion strains, locus YNL128W, strain TEP1, active compounds read low 1 | S. cerevisiae deletion strains, locus YNL175C, strain NOP13, active compounds read low 1.03 | S. cerevisiae deletion strains, locus YNL183C, strain NPR1, active compounds read low 0.959 | S. cerevisiae deletion strains, locus YNL197C, strain WHI3, active compounds read low 1 | S. cerevisiae deletion strains, locus YNL209W, strain ssb2, active compounds read low 1.01 | S. cerevisiae deletion strains, locus YNL224C, strain SQS1, active compounds read low 0.996 | S. cerevisiae deletion strains, locus YNL248C, strain rpa49, active compounds read low 0.971 | S. cerevisiae deletion strains, locus YNL250W, strain rad50, active compounds read low 1.01 | S. cerevisiae deletion strains, locus YNL271C, strain bni1, active compounds read low 1.01 | S. cerevisiae deletion strains, locus YNL298W, strain CLA4, active compounds read low 1 | S. cerevisiae deletion strains, locus YNL322C, strain KRE1 (second series), active compounds read low 1.01 | S. cerevisiae deletion strains, locus YNR049C, strain mso1, active compounds read low 1.02 | S. cerevisiae deletion strains, locus YNR052C, strain pop2, active compounds read low 0.995 | S. cerevisiae deletion strains, locus YOL012C, strain htz1 0.275 | S. cerevisiae deletion strains, locus YOL147C, strain pex11, active compounds read low 1.01 | S. cerevisiae deletion strains, locus YOR001W, strain rrp6, active compounds read low 1.02 | S. cerevisiae deletion strains, locus YOR070C, strain gyp1, active compounds read low 1 | S. cerevisiae deletion strains, locus YOR080W, strain dia2, active compounds read low 1.01 | S. cerevisiae deletion strains, locus YOR083W, strain WHI5 (second series), active compounds read low 1.02 | S. cerevisiae deletion strains, locus YOR083W, strain WHI5, active compounds read low 0.993 | S. cerevisiae deletion strains, locus YOR106W, strain vam3, active compounds read low 1.02 | S. cerevisiae deletion strains, locus YOR136W, strain idh2, active compounds read low 0.979 | S. cerevisiae deletion strains, locus YOR144C, strain elg1, active compounds read low 1.01 | S. cerevisiae deletion strains, locus YOR184W, strain ser1, active compounds read low 0.885 | S. cerevisiae deletion strains, locus YOR231W, strain MKK1, active compounds read low 0.987 | S. cerevisiae deletion strains, locus YOR265W, strain rbl2, active compounds read low 1.01 | S. cerevisiae deletion strains, locus YOR270C, strain vph1, active compounds read low 1 | S. cerevisiae deletion strains, locus YOR290C, strain snf2, active compounds read low 1 | S. cerevisiae deletion strains, locus YOR316C, strain cot1, active compounds read low 0.982 | S. cerevisiae deletion strains, locus YPL051W, strain arl3, active compounds read low 1 | S. cerevisiae deletion strains, locus YPL078C, strain atp4, active compounds read low 1.02 | S. cerevisiae deletion strains, locus YPL106C, strain sse1, active compounds read low 0.998 | S. cerevisiae deletion strains, locus YPL240C, strain hsp82, active compounds read low 1 | S. cerevisiae deletion strains, locus YPL256C, strain CLN2, active compounds read low 0.992 | S. cerevisiae deletion strains, locus YPR119W, strain clb2, active compounds read low 1.01 | S. cerevisiae deletion strains, locus YPR141C, strain kar3, active compounds read low 1.01 | S. cerevisiae deletion strains, locus YPR163C, strain tif3, active compounds read low 0.987 | S. cerevisiae deletion strains, locus YPR167C, strain met16, active compounds read low 0.964
